Measurements published in article PMC9911399, “Two distinct binding modes provide the RNA-binding protein RbFox with extraordinary sequence specificity”.
Where a chain is given by its changes, count along the chain named. The full ranking holds about 16,000 sequences; the median of “ka relative to ugcaugu” is about 0.096, and the highest 2% start at about 0.35. This is one part of a sample in which the highest values are shown more often than they occur.

T1: RBFOX1 RRM RbFoxmut (Fox-RRM*) (Homo sapiens, UniProt Q9NWB1 109-208, R118D;E147R;N151S;E152T)
T1 sequence: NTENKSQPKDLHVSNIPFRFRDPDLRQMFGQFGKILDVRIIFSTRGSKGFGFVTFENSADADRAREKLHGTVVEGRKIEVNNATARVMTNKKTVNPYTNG

B1: GUCCGUC (DNA:RNA)
RNA: GGGAGACCGGAAUUCAGAUUGUCCGUCCGUCUUAAAUCCCGUCGUAGCCACCA
DNA 1: CAATCTGAATTCCGGTCTCCC
DNA 2: TGGTGGCTACGACGGGATT
B2: GCGCAUG (DNA:RNA)
RNA: B1 RNA with U26C, C27G, G29A, C31G
DNA 1: CAATCTGAATTCCGGTCTCCC
DNA 2: TGGTGGCTACGACGGGATT
B3: GCAUAUG (DNA:RNA)
RNA: B1 RNA with U26C, C27A, C28U, G29A, C31G
DNA 1: CAATCTGAATTCCGGTCTCCC
DNA 2: TGGTGGCTACGACGGGATT
B4: GCAUGUC (DNA:RNA)
RNA: B1 RNA with U26C, C27A, C28U
DNA 1: CAATCTGAATTCCGGTCTCCC
DNA 2: TGGTGGCTACGACGGGATT
B5: GCGCGCA (DNA:RNA)
RNA: B1 RNA with U26C, C27G, U30C, C31A
DNA 1: CAATCTGAATTCCGGTCTCCC
DNA 2: TGGTGGCTACGACGGGATT
B6: GCACAUG (DNA:RNA)
RNA: B1 RNA with U26C, C27A, G29A, C31G
DNA 1: CAATCTGAATTCCGGTCTCCC
DNA 2: TGGTGGCTACGACGGGATT
B7: GCAGAUG (DNA:RNA)
RNA: B1 RNA with U26C, C27A, C28G, G29A, C31G
DNA 1: CAATCTGAATTCCGGTCTCCC
DNA 2: TGGTGGCTACGACGGGATT
B8: GCAUGUG (DNA:RNA)
RNA: B1 RNA with U26C, C27A, C28U, C31G
DNA 1: CAATCTGAATTCCGGTCTCCC
DNA 2: TGGTGGCTACGACGGGATT
B9: GCGCAUA (DNA:RNA)
RNA: B1 RNA with U26C, C27G, G29A, C31A
DNA 1: CAATCTGAATTCCGGTCTCCC
DNA 2: TGGTGGCTACGACGGGATT
B10: GGCUGGU (DNA:RNA)
RNA: B1 RNA with U26G, C28U, U30G, C31U
DNA 1: CAATCTGAATTCCGGTCTCCC
DNA 2: TGGTGGCTACGACGGGATT
B11: GAAGAAG (DNA:RNA)
RNA: B1 RNA with U26A, C27A, C28G, G29A, U30A, C31G
DNA 1: CAATCTGAATTCCGGTCTCCC
DNA 2: TGGTGGCTACGACGGGATT
B12: CACGUCA (DNA:RNA)
RNA: B1 RNA with G25C, U26A, C28G, G29U, U30C, C31A
DNA 1: CAATCTGAATTCCGGTCTCCC
DNA 2: TGGTGGCTACGACGGGATT
B13: CCUUCGA (DNA:RNA)
RNA: GGGAGACCGGAAUUCAGAUUGUCCCCUUCGAUUAAAUCCCGUCGUAGCCACCA
DNA 1: CAATCTGAATTCCGGTCTCCC
DNA 2: TGGTGGCTACGACGGGATT
B14: GUGCUCC (DNA:RNA)
RNA: B1 RNA with C27G, G29U, U30C
DNA 1: CAATCTGAATTCCGGTCTCCC
DNA 2: TGGTGGCTACGACGGGATT
B15: CCUGGUG (DNA:RNA)
RNA: B13 RNA with U28G, C29G, G30U, A31G
DNA 1: CAATCTGAATTCCGGTCTCCC
DNA 2: TGGTGGCTACGACGGGATT
B16: UGGUCCG (DNA:RNA)
RNA: B13 RNA with C25U, C26G, U27G, G30C, A31G
DNA 1: CAATCTGAATTCCGGTCTCCC
DNA 2: TGGTGGCTACGACGGGATT
B17: UGUGGUG (DNA:RNA)
RNA: B1 RNA with G25U, U26G, C27U, C28G, C31G
DNA 1: CAATCTGAATTCCGGTCTCCC
DNA 2: TGGTGGCTACGACGGGATT
B18: UGGGUGU (DNA:RNA)
RNA: B13 RNA with C25U, C26G, U27G, U28G, C29U, A31U
DNA 1: CAATCTGAATTCCGGTCTCCC
DNA 2: TGGTGGCTACGACGGGATT
B19: UGGUGUG (DNA:RNA)
RNA: B1 RNA with G25U, U26G, C27G, C28U, C31G
DNA 1: CAATCTGAATTCCGGTCTCCC
DNA 2: TGGTGGCTACGACGGGATT
B20: UGGGGGG (DNA:RNA)
RNA: B13 RNA with C25U, C26G, U27G, U28G, C29G, A31G
DNA 1: CAATCTGAATTCCGGTCTCCC
DNA 2: TGGTGGCTACGACGGGATT
B21: UGUUGGG (DNA:RNA)
RNA: B13 RNA with C25U, C26G, C29G, A31G
DNA 1: CAATCTGAATTCCGGTCTCCC
DNA 2: TGGTGGCTACGACGGGATT
B22: UGGGGUG (DNA:RNA)
RNA: B1 RNA with G25U, U26G, C27G, C28G, C31G
DNA 1: CAATCTGAATTCCGGTCTCCC
DNA 2: TGGTGGCTACGACGGGATT
B23: CUGGGUG (DNA:RNA)
RNA: B1 RNA with G25C, C27G, C28G, C31G
DNA 1: CAATCTGAATTCCGGTCTCCC
DNA 2: TGGTGGCTACGACGGGATT
B24: UGGGUUG (DNA:RNA)
RNA: B1 RNA with G25U, U26G, C27G, C28G, G29U, C31G
DNA 1: CAATCTGAATTCCGGTCTCCC
DNA 2: TGGTGGCTACGACGGGATT
B25: UGGGUCC (DNA:RNA)
RNA: B1 RNA with G25U, U26G, C27G, C28G, G29U, U30C
DNA 1: CAATCTGAATTCCGGTCTCCC
DNA 2: TGGTGGCTACGACGGGATT
B26: UGGGUCG (DNA:RNA)
RNA: GGGAGACCGGAAUUCAGAUUGUCCUGGGUCGUUAAAUCCCGUCGUAGCCACCA
DNA 1: CAATCTGAATTCCGGTCTCCC
DNA 2: TGGTGGCTACGACGGGATT
B27: GGUUCAA (DNA:RNA)
RNA: B13 RNA with C25G, C26G, G30A
DNA 1: CAATCTGAATTCCGGTCTCCC
DNA 2: TGGTGGCTACGACGGGATT
B28: CCGCUAC (DNA:RNA)
RNA: B13 RNA with U27G, U28C, C29U, G30A, A31C
DNA 1: CAATCTGAATTCCGGTCTCCC
DNA 2: TGGTGGCTACGACGGGATT
B29: UGUACUC (DNA:RNA)
RNA: B13 RNA with C25U, C26G, U28A, G30U, A31C
DNA 1: CAATCTGAATTCCGGTCTCCC
DNA 2: TGGTGGCTACGACGGGATT
B30: ACGAAGA (DNA:RNA)
RNA: B13 RNA with C25A, U27G, U28A, C29A
DNA 1: CAATCTGAATTCCGGTCTCCC
DNA 2: TGGTGGCTACGACGGGATT
B31: UUCGCAG (DNA:RNA)
RNA: B26 RNA with G26U, G27C, U29C, C30A
DNA 1: CAATCTGAATTCCGGTCTCCC
DNA 2: TGGTGGCTACGACGGGATT

Target: T1, RBFOX1 RRM RbFoxmut (Fox-RRM*)
Experiment: EMSA; HiTS-Eq, 1 nM pool, 10 min; buffer printed only for the single-RNA assays: 10 mM Tris pH 7.5, 150 mM NaCl, 3.4 mM EDTA, 0.001% NP-40, 30 C
Conditions: tags: His6 N-terminal (pET28a); label: 5' 32P
Procedure, shortened: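 Purified wild-type or mutant RbFox RRM at increasing concentrations was equilibrated with 1 nM of 5′-radiolabelled RNA carrying 7 randomized nucleotides for 10 min in 50 µL. Unbound RNA was separated by 8% native PAGE and sequenced. Relative association constants came from read-count changes of each RNA species compared with the control reaction, normalised to the cognate motif.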

| Binder | binding signal |
| --- | --- |
| B1 | 0.0864 KA relative to UGCAUGU |
| B2 | 1.33 KA relative to UGCAUGU |
| B3 | 0.197 KA relative to UGCAUGU |
| B4 | 0.492 KA relative to UGCAUGU |
| B5 | 0.13 KA relative to UGCAUGU |
| B6 | 0.128 KA relative to UGCAUGU |
| B7 | 0.142 KA relative to UGCAUGU |
| B8 | 0.954 KA relative to UGCAUGU |
| B9 | 0.152 KA relative to UGCAUGU |
| B10 | 0.14 KA relative to UGCAUGU |
| B11 | 0.0975 KA relative to UGCAUGU |
| B12 | 0.124 KA relative to UGCAUGU |
| B13 | 0.0928 KA relative to UGCAUGU |
| B14 | 0.0573 KA relative to UGCAUGU |
| B15 | 0.109 KA relative to UGCAUGU |
| B16 | 0.265 KA relative to UGCAUGU |

| Binder | binding signal |
| --- | --- |
| B17 | 0.273 KA relative to UGCAUGU |
| B18 | 0.305 KA relative to UGCAUGU |
| B19 | 0.498 KA relative to UGCAUGU |
| B20 | 0.0903 KA relative to UGCAUGU |
| B21 | 0.0997 KA relative to UGCAUGU |
| B22 | 0.38 KA relative to UGCAUGU |
| B23 | 0.347 KA relative to UGCAUGU |
| B24 | 0.947 KA relative to UGCAUGU |
| B25 | 0.149 KA relative to UGCAUGU |
| B26 | 0.375 KA relative to UGCAUGU |
| B27 | 0.0825 KA relative to UGCAUGU |
| B28 | 0.129 KA relative to UGCAUGU |
| B29 | 0.0695 KA relative to UGCAUGU |
| B30 | 0.105 KA relative to UGCAUGU |
| B31 | 0.0914 KA relative to UGCAUGU |
